From PubChem BioAssay AID2685 (National Center for Advancing Translational Sciences (NCATS), 2010)
In all, about 320,000 compounds went through this assay and about 2,100 (0.66%) were called active. Another 53% or so got no clear call; they are omitted. Calls follow the shape of the dose curve; as a rule, active = well fitted inhibition curve with a large enough effect in the signal ratio, with a control signal flat (not every such curve was filed as active); inconclusive = small, poorly fitted or top-dose-only effect, or effect the other way, or a change in a side signal; inactive = flat fitted curve, though single readings scatter; the % refers to the signal ratio. The full list was thinned out, with actives kept by preference.

Assay: qHTS Assay for Lipid Storage Modulators in Drosophila S3 Cells;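 as to cell number change: cells counted by Cell Tracker Red CMTPX staining in the red channel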; as to lipid storage change, negative = inhibition: % is scaled to controls: 0 for no effect and ±100 for the full control effect
Details: BODIPY lipid droplet fluorescence, 18-24 h, cells fed with added oleic acid; cell number change: measured here: cell count max response; series mostly up to 46.1 µM
Method in brief: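 Laser-scanning cytometry quantifies lipid droplet accumulation (500–530 nm total intensity; droplet/cell object ratio) in oleic acid-fed (400 uM added) Drosophila S3 cells treated with a concentration series. 20 uM Triacsin C defined 100% inhibition.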
Potency is read from the fitted curve at half-maximal effect.

SMILES	Potency	cell number change [%]	outcome	lipid storage change, negative = inhibition
COC(=O)c1ccc(NC(=O)c2ccc(NS(=O)(=O)c3cccc4cccnc34)cc2)cc1	inactive	-0.185		
CCOC(=O)C1CCN(C(=O)CCNC(=O)Cn2ccc3ccccc3c2=O)CC1	inactive	0.532		
Cc1ccc(NNC(N)=S)cc1Cl	inactive	18.1		
CC(C)(C)c1ccc(/C=C(\C#N)C(=O)Nc2ccccn2)cc1	inactive	9.55		
O=C(NC1=NCCS1)c1cccc(NC(=O)c2ccco2)c1	inactive			
COC(=O)c1cc(-c2ccccc2)c2c(=O)n(C)c(=O)n(C)c2n1	inactive	0.987		
COc1ccc(S(=O)(=O)NCC2CCCO2)cc1NC(=O)c1ccccc1F (stereo not given)	25.9 µM (active)	-5.13		
O=C(CN1C(=O)NC2(CCCC2)C1=O)N1CCN(Cc2ccccc2)CC1	inactive	0.232		
CCOC(=O)C1=C(CBr)NC(=O)NC1C (stereo not given)	inactive	-12.6		
c1ccc(-n2nnnc2Oc2cccc3cccnc23)cc1	inactive			
CCSc1nnc(NC(=O)c2nc(S(=O)(=O)Cc3ccc(F)cc3)ncc2Cl)s1	inactive	-9.14		
O=C(NCCNC1CCCCC1)c1ccco1	inactive	17.5		
COc1cc(NC(=O)c2ccc([N+](=O)[O-])o2)ccc1NC(=O)c1ccco1	8.2 µM (active)	-26.2		
CN(c1ccc(C(=O)N2CCOCC2)cc1)S(C)(=O)=O	25.9 µM (active)	-14.6		
CC(C)CCNC(=O)C(C)N(Cc1ccc(F)cc1)C(=O)c1ccc(CN2CCOCC2)o1 (stereo not given)	inactive	-9.3		
O=[N+]([O-])c1ccccc1N/N=C/c1ccccc1	inactive	-10.2		
CC(=O)Nc1ccc(S(=O)(=O)NCCc2ccccc2)cc1	inactive	-18.3		
Cc1ccc(C(=O)OCC(=O)NCCNC(=O)COC(=O)c2ccc(C)o2)o1		26.3	inactive [at 0.0737 µM]	
CCN(CC)C(=O)CSc1nnc(-c2ccco2)n1Cc1ccco1	inactive	-5.34		
N=c1oc2ccccc2cc1C(=O)Nc1ccccc1	inactive	8.78		
Cc1ccccc1-c1nc(CSc2nc3c(c(=O)[nH]2)CCC3)c(C)o1	inactive	-21.7		
Cc1nc2ccccn2c1C(=O)NNC(=O)Nc1cccc(C(F)(F)F)c1	1.46 µM (active)	-6.44		
N/C(Cc1ccc([N+](=O)[O-])cc1)=N\OC(=O)c1ccc(Br)cc1	8.2 µM (active)	0.393		

SMILES	Potency	cell number change [%]	outcome	lipid storage change, negative = inhibition
CCOC(=O)C(C)(C)N(Cc1ccc(Cl)cc1)S(=O)(=O)c1ccc(Cl)c([N+](=O)[O-])c1	inactive	5.39		
CCC(O)(CC)C(=O)NN(C(=O)CCl)c1ccccc1	20.6 µM (active)	-5.65		
COc1ccc(CC(=O)N(C)Cc2cccc(F)c2)cc1S(=O)(=O)N1CCOCC1	inactive	18.8		
CSc1sc(C(=O)OC(C)C)c2c1C(=O)CC(C)(C)C2	inactive	-5.28		
COc1cccc(C2/C(=C(/O)c3ccc4c(c3)CC(C)O4)C(=O)C(=O)N2CC2CCCO2)c1 (stereo not given)	inactive	14.4		
COc1ccc([C@@H]2[C@@H]3C(=O)N(C(C)(C)C)C(=O)[C@@H]3[C@]3(Cc4ccc(Cl)cc4)C(=O)N(c4ccc(OC)cc4)C(=O)N23)cc1	inactive	16		
CC(C)(C)c1ccc(C(=O)NC(=S)N2CCOCC2)cc1		8.33	inactive [at 0.369 µM]	
O=C(N/N=C\c1cn(-c2ccccc2)nc1-c1ccccc1)c1ccc(Br)o1	23.1 µM (active)	6.81		
COc1cc(C(=O)O)ccc1OCC(=O)N1CCOCC1	inactive	-12		
O=C(O)c1cc(-c2ccccc2Cl)n(-c2ccccc2)n1	inactive	19.7		
COC(=O)c1cc(OC)c(OC)cc1NC(=S)N1CCN(c2ccccn2)CC1	inactive	-13.1		
N=c1c(S(=O)(=O)c2ccc(Br)cc2)cc2c(=O)n3ccccc3nc2n1C1CCCCC1	inactive	2.36		
Cc1nn(-c2ccc(N3CCOCC3)nn2)c(C)c1CCC(=O)NCc1ccc(F)cc1	inactive	2.75		
O=C(COC(=O)c1ccc(S(=O)(=O)N2CCOCC2)cc1)NCc1cccs1	inactive	-3.56		
O=C1C2CCCN2C(c2cccs2)N1c1ccc(Cl)cc1 (stereo not given)	inactive	6.57		
O=C(CSc1ncnc2ccccc12)Nc1cccc(S(=O)(=O)N2CCOCC2)c1	inactive			
O=C(COC(=O)CSc1cc(Cl)ccc1Cl)Nc1ncc(C(F)(F)F)cc1Cl	inactive	1.5		
O=C(Nc1cccc(-n2cnnn2)c1)c1cccc(Cl)c1	14.6 µM (active)	-16		
O=C(Cc1cccs1)N(Cc1ccco1)C1(C(=O)NC2CCCC2)CCCCC1	3.66 µM (active)	-17		
Cc1ccc(SC(C)C(=O)Nc2c(C)n(C)n(-c3ccccc3)c2=O)cc1 (stereo not given)	inactive			
CSc1nsc(SCC(=O)N2CCc3ccccc32)n1	inactive	-10.2		
O=C(NC(=S)NCc1ccco1)c1ccccc1	inactive	2.74		
CC1=C(C(=O)Nc2ccc(C)cc2)C(c2ccc(N(C)C)cc2)NC(=O)N1 (stereo not given)	inactive	-1.82		

SMILES	Potency	cell number change [%]	outcome	lipid storage change, negative = inhibition
CCCCNC(=O)COc1ccccc1C(=O)c1cc(C#N)c(=O)n(CCOC)c1	inactive	1.51		
COc1ccccc1NC(=O)C1=C(C)Nc2nc(-c3ccccc3)nn2C1c1ccccn1 (stereo not given)	inactive			
C=CCc1ccccc1OCCn1nnc2ccccc21	inactive	-12.8		
CC1CCc2nc(N)c(C#N)c(-c3cccn3C)c2C1 (stereo not given)	inactive			
CC(OC(=O)c1nsc(Cl)c1Cl)C(=O)NCc1cccs1 (stereo not given)	32.6 µM (active)	2.66		
Cc1ccc(C)c(S(=O)(=O)N2CCN(C(=O)c3ccc(C)s3)CC2)c1	inactive	6.27		
CC(=C\C(=O)O)/C(=C/c1ccc(C)o1)C(=O)O	inactive	-12.8		
COc1ccc(NC(=O)CCn2c(=O)c3cccn3c3ccccc32)cc1	inactive	-20.6		
CC1CCC(=O)N(CCSc2ccccc2)CC1 (stereo not given)	inactive			
O=C(CCN1C(=O)/C(=C/c2cccs2)SC1=S)Nc1ccc(C(=O)O)c(O)c1	inactive	-26.8		
CC1CCCCN1C(=O)c1ccc(Br)o1 (stereo not given)	inactive	0.829		
COc1ccc(C)cc1S(=O)(=O)N1CCCCC1	inactive	6.88		
Cc1cc(C)c(S(=O)(=O)Nc2nnc(C)s2)c(C)c1	inactive	-0.995		
COCCNC(=O)c1c(N)n(/N=C/c2ccc(F)cc2)c2nc3ccccc3nc12	inactive	21.5		
CCCCCCSc1ccc([C@@H]2[C@H]3C(=O)N(C)C(=O)[C@H]3[C@]3(C(=O)OC)CCCCN23)cc1	20.6 µM (active)			
CC1(C)Cc2c(sc(NC(=O)C(=O)NCC3CCCO3)c2C(N)=O)CO1 (stereo not given)	inactive	-4.25		
CCN(CC)CCCn1c(=S)[nH]c2cc(C(=O)OC)ccc2c1=O	3.66 µM (active)	12.4		
COc1ccc(C(=O)Nc2ccc(Cl)cc2C(=O)N2CCOCC2)cc1	inactive	17.2		
CN(C)S(=O)(=O)c1ccc(C(=O)NCCOc2ccc(F)cc2)cc1	18.4 µM (active)	5.77		
O=C(/C=C/Nc1ccc(Br)cn1)c1cccc(OC(F)F)c1	inactive	16.6		
O=C(O)CCCc1ccc2ccc3cccc4ccc1c2c34	inactive	11.3		
COCCCNC(=O)CC(NS(=O)(=O)c1ccc(Cl)cc1)c1ccco1 (stereo not given)	32.6 µM (active)			
S=c1[nH]nc(-c2ccncc2)n1/N=C/c1cccc2ccccc12	inactive	15.5		

SMILES	Potency	cell number change [%]	outcome	lipid storage change, negative = inhibition
CN(C)CCNC(=O)c1sc2nc(-c3ccccc3)cc(C(F)(F)F)c2c1N	inactive	-18.7		
COc1ccc(C(=O)NCCCc2ccccc2)cc1OC	inactive	-16.4		
Nc1c(Cl)c(Cl)nc(C(=O)OCC(=O)NC2CCCCC2)c1Cl	9.2 µM (active)	-8.54		
CSCC[C@H](NC(=O)COc1ccc(Cl)cc1)C(=O)N1CCC2(CC1)NCCc1[nH]cnc12	inactive			
O=C(CN1C(=O)C2C3CCC(C3)C2C1=O)OCC(=O)c1cccc([N+](=O)[O-])c1 (stereo not given)	inactive	2.72		
Cc1c(C(=O)NCC2CCCO2)oc2ccc(S(=O)(=O)N3CC(C)CC(C)C3)cc12 (stereo not given)				16.1% [at 9.22 µM] (inactive)
Cc1ccc(CNC(=O)COC(=O)c2ccc(S(=O)(=O)NCc3ccco3)cc2)cc1	inactive	-0.995		
Cc1c(C(=O)N(Cc2ccc(F)cc2)C2CCS(=O)(=O)C2)oc2ccccc12 (stereo not given)	inactive	3.58		
COc1ccccc1NC(=O)/C(C#N)=C/c1ccncc1	1.16 µM (active)	-3.78		
O=c1oc(-c2cccs2)nc2ccccc12	inactive	0.728		
COc1ccc(NC(=O)C2CCCN(S(=O)(=O)c3ccc4c(c3)oc(=O)n4C)C2)c(OC)c1 (stereo not given)	inactive	13.3		
Cc1ccccc1NC(=O)/C=C/c1cccs1	inactive	-15.7		
COc1ccc(CSc2nnc(C)s2)cc1F	inactive	9.99		
N#C/C(=C\c1ccc(-c2ccccc2)cc1)c1nc(-c2ccco2)cs1	inactive	1.16		
NC1=NC(=O)/C(=C/c2cccs2)S1	inactive	-5.63		
Cc1[nH]n(-c2ccccc2)c(=O)c1N=Nc1ccc(Cl)cc1	9.2 µM (active)	-10.2		
CCC(CC)NC(=O)Nc1cccc(C)c1C	inactive	-9.81		
Cc1cc(C)nc(SCC(=O)c2ccc([N+](=O)[O-])cc2)n1	inactive			
CCC(=O)Nc1nnc(SCCOC)s1	inactive			
O=C(CSc1nc2ccccc2c(=O)n1-c1ccc(F)cc1)NC1CCS(=O)(=O)C1 (stereo not given)	inactive			
COc1ccc(COC(=O)c2sc3nc4n(c(=O)c3c2C)CCC4)cc1	inactive			
